# A number with no mark means an inactive call.
# Tested on: Vero E6 infected with SARS-CoV-2
# Experiment: inhibition of SARS-CoV-2 cytopathic effect; higher = more antiviral protection, active = above 15
# Conditions: 48 h
Compound,inhibition of SARS-CoV-2 cytopathic effect (1 nM),inhibition of SARS-CoV-2 cytopathic effect (8.33 nM),inhibition of SARS-CoV-2 cytopathic effect (100 nM),inhibition of SARS-CoV-2 cytopathic effect (833.33 nM),inhibition of SARS-CoV-2 cytopathic effect (10000 nM)
NC(=O)Nc1cc(-c2cccc(F)c2)sc1C(=O)N[C@H]1CCCNC1,-2.18%,0.53%,-2.2%,-4.24%,-19.5%
Cc1ccc(=O)n(-c2ccccc2)c1 [pirfenidone],3.93%,6.69%,3.96%,3.47%,5.58%
C[C@@H]1O[C@@H](O[C@H]2[C@H](Oc3cc(O)c(C(=O)CCc4ccc(O)cc4)c(O)c3)O[C@H](CO)[C@@H](O)[C@@H]2O)[C@H](O)[C@H](O)[C@H]1O [naringin-dihydrochalcone],0.83%,0.35%,0.27%,0.83%,1.4%
CNCCCN1c2ccccc2CCc2ccccc21 [desipramine],-0.7%,-0.11%,-1.22%,-1.13%,-2.62%
NC1(c2ccc(-c3nc4ccn5c(=O)[nH]nc5c4cc3-c3ccccc3)cc2)CCC1,-1.08%,0.48%,2.84%,1.79%,24.5% (active)
COC(=O)C[C@](O)(CCCC(C)(C)O)C(=O)O[C@@H]1C(OC)=C[C@]23CCCN2CCc2cc4c(cc2[C@H]13)OCO4 [homoharringtonine],1.04%,2.85%,26.2% (active),4.43%,-23.7%

# Reference: the supplement of paper PMC13380429
